Results from publication PMC5540273 (PLoS ONE, 2017).
Like-named read-outs stand apart in the source and are kept apart here.

What was measured:
TAK1 = test system: T1, TAK1; conditions: concentration: 1 μM, replicates: in singlicate; n = 1
T1 construct: gene MAP3K7

TAOK1 = conditions: concentration: 1 μM, replicates: in singlicate; n = 1
TAOK2 = conditions: concentration: 1 μM, replicates: in singlicate; n = 1
TAOK3 = conditions: concentration: 1 μM, replicates: in singlicate; n = 1
TBK1 = conditions: concentration: 1 μM, replicates: in singlicate; n = 1
TEC = conditions: concentration: 1 μM, replicates: in singlicate; n = 1
TESK1 = conditions: concentration: 1 μM, replicates: in singlicate; n = 1
TGFBR1 = conditions: n = 1
TGFBR2 = conditions: concentration: 1 μM, replicates: in singlicate; n = 1
TIE1 = conditions: concentration: 1 μM, replicates: in singlicate; n = 1
TIE2 = test system: T2, TIE2; conditions: concentration: 1 μM, replicates: in singlicate; n = 1
T2 construct: gene TEK

TLK1 = conditions: concentration: 1 μM, replicates: in singlicate; n = 1
TLK2 = conditions: concentration: 1 μM, replicates: in singlicate; n = 1
TNIK = conditions: concentration: 1 μM, replicates: in singlicate; n = 1
TNK1 = conditions: concentration: 1 μM, replicates: in singlicate; n = 1
TNK2 = conditions: concentration: 1 μM, replicates: in singlicate; n = 1
TNNI3K = conditions: concentration: 1 μM, replicates: in singlicate; n = 1
TRKA = test system: T3, TRKA; conditions: concentration: 1 μM, replicates: in singlicate; n = 1
T3 construct: gene NTRK1

TRKB = conditions: concentration: 1 μM, replicates: in singlicate; n = 1
TRKC = test system: T4, TRKC; conditions: concentration: 1 μM, replicates: in singlicate; n = 1
T4 construct: gene NTRK3

[1] = concentration: 1 μM, replicates: in singlicate
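Also: KINOMEscan kinase panel screen.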

Cc1cccc(-c2cc(-c3c[nH]nc3-c3ccccn3)ccn2)c1 [GW679395]
%Inh (TAK1): 0% | %Inh (TAOK1): 0% | %Inh (TAOK2): 0% | %Inh (TAOK3): 0% | %Inh (TBK1): 12% | %Inh (TEC): 0% | %Inh (TESK1): 9% | %Inh (TGFBR1; 1 µM): 57% | %Inh (TGFBR2): 0% | %Inh (TIE1): 0% | %Inh (TIE2): 0% | %Inh (TLK1): 0% | %Inh (TLK2): 0% | %Inh (TNIK): 59% | %Inh (TNK1): 0% | %Inh (TNK2): 4% | %Inh (TNNI3K): 9% | %Inh (TRKA): 0% | %Inh (TRKB): 13% | %Inh (TRKC): 20%

Nc1ncnc2c1ncn2-c1cccc2ccccc12 [SKF-97184]
%Inh (TAK1): 3% | %Inh (TAOK1): 0% | %Inh (TAOK2): 9% | %Inh (TAOK3): 0% | %Inh (TBK1): 30% | %Inh (TEC): 0% | %Inh (TESK1): 0% | %Inh (TGFBR1; [1]): 40% | %Inh (TGFBR2): 11% | %Inh (TIE1): 0% | %Inh (TIE2): 0% | %Inh (TLK1): 0% | %Inh (TLK2): 18% | %Inh (TNIK): 10% | %Inh (TNK1): 0% | %Inh (TNK2): 0% | %Inh (TNNI3K): 0% | %Inh (TRKA): 25% | %Inh (TRKB): 0% | %Inh (TRKC): 6%

Nc1ncnc2c1ncn2-c1ccc(Cl)cc1 [AH2635]
%Inh (TAK1): 0% | %Inh (TAOK1): 0% | %Inh (TAOK2): 0% | %Inh (TAOK3): 0% | %Inh (TBK1): 15% | %Inh (TEC): 9% | %Inh (TESK1): 4% | %Inh (TGFBR1; [1]): 0% | %Inh (TGFBR2): 6% | %Inh (TIE1): 0% | %Inh (TIE2): 0% | %Inh (TLK1): 0% | %Inh (TLK2): 0% | %Inh (TNIK): 0% | %Inh (TNK1): 0% | %Inh (TNK2): 0% | %Inh (TNNI3K): 0% | %Inh (TRKA): 14% | %Inh (TRKB): 0% | %Inh (TRKC): 16%

Cc1cc(Nc2nc(-c3cccc(C)n3)nc3ccccc23)ccn1 [GW872411]
%Inh (TAK1): 0% | %Inh (TAOK1): 0% | %Inh (TAOK2): 29% | %Inh (TAOK3): 0% | %Inh (TBK1): 0% | %Inh (TEC): 1% | %Inh (TESK1): 0% | %Inh (TGFBR1; 1 µM): 83% | %Inh (TGFBR2): 0% | %Inh (TIE1): 0% | %Inh (TIE2): 13% | %Inh (TLK1): 0% | %Inh (TLK2): 15% | %Inh (TNIK): 13% | %Inh (TNK1): 25% | %Inh (TNK2): 0% | %Inh (TNNI3K): 0% | %Inh (TRKA): 0% | %Inh (TRKB): 0% | %Inh (TRKC): 0%

CCn1c(-c2ccoc2)nc2cnccc21 [SB-733887]
%Inh (TAK1): 91.4% | %Inh (TAOK1): 0% | %Inh (TAOK2): 0% | %Inh (TAOK3): 0% | %Inh (TBK1): 12% | %Inh (TEC): 16% | %Inh (TESK1): 29% | %Inh (TGFBR1; [1]): 0% | %Inh (TGFBR2): 0% | %Inh (TIE1): 0% | %Inh (TIE2): 7% | %Inh (TLK1): 0% | %Inh (TLK2): 0% | %Inh (TNIK): 0% | %Inh (TNK1): 0% | %Inh (TNK2): 3% | %Inh (TNNI3K): 11% | %Inh (TRKA): 0% | %Inh (TRKB): 41% | %Inh (TRKC): 13%

Fc1cccc(CSc2nnc(-c3ccc4c(c3)CCO4)o2)c1
%Inh (TAK1): 32% | %Inh (TAOK1): 0% | %Inh (TAOK2): 0% | %Inh (TAOK3): 0% | %Inh (TBK1): 19% | %Inh (TEC): 20% | %Inh (TESK1): 0% | %Inh (TGFBR1; [1]): 11% | %Inh (TGFBR2): 28% | %Inh (TIE1): 8% | %Inh (TIE2): 7% | %Inh (TLK1): 0% | %Inh (TLK2): 12% | %Inh (TNIK): 0% | %Inh (TNK1): 0% | %Inh (TNK2): 8% | %Inh (TNNI3K): 6% | %Inh (TRKA): 3% | %Inh (TRKB): 0% | %Inh (TRKC): 28%

COc1cccc(C2=C(Nc3cccc(C(=O)O)c3)C(=O)NC2=O)c1 [SB-390770]
%Inh (TAK1): 0% | %Inh (TAOK1): 0% | %Inh (TAOK2): 0% | %Inh (TAOK3): 0% | %Inh (TBK1): 12% | %Inh (TEC): 0% | %Inh (TESK1): 28% | %Inh (TGFBR1; [1]): 1% | %Inh (TGFBR2): 0% | %Inh (TIE1): 27% | %Inh (TIE2): 37% | %Inh (TLK1): 7% | %Inh (TLK2): 0% | %Inh (TNIK): 4% | %Inh (TNK1): 0% | %Inh (TNK2): 12% | %Inh (TNNI3K): 8% | %Inh (TRKA): 56% | %Inh (TRKB): 0% | %Inh (TRKC): 0%

O=C(Nc1n[nH]c2nc(-c3ccccc3)c(Cl)cc12)C1CC1 [SB-734909]
%Inh (TAK1): 8% | %Inh (TAOK1): 0% | %Inh (TAOK2): 0% | %Inh (TAOK3): 0% | %Inh (TBK1): 38% | %Inh (TEC): 0% | %Inh (TESK1): 6% | %Inh (TGFBR1; [1]): 0% | %Inh (TGFBR2): 0% | %Inh (TIE1): 0% | %Inh (TIE2): 15% | %Inh (TLK1): 0% | %Inh (TLK2): 6% | %Inh (TNIK): 8% | %Inh (TNK1): 0% | %Inh (TNK2): 0% | %Inh (TNNI3K): 0% | %Inh (TRKA): 0% | %Inh (TRKB): 0% | %Inh (TRKC): 0%

COC(=O)c1c(-c2ccccc2)c2cc(Br)ccc2c(=O)n1Cc1ccc(S(C)(=O)=O)cc1
%Inh (TAK1): 39% | %Inh (TAOK1): 0% | %Inh (TAOK2): 0% | %Inh (TAOK3): 0% | %Inh (TBK1): 19% | %Inh (TEC): 25% | %Inh (TESK1): 22% | %Inh (TGFBR1; [1]): 4% | %Inh (TGFBR2): 0% | %Inh (TIE1): 21% | %Inh (TIE2): 3% | %Inh (TLK1): 14% | %Inh (TLK2): 0% | %Inh (TNIK): 0% | %Inh (TNK1): 0% | %Inh (TNK2): 1% | %Inh (TNNI3K): 0% | %Inh (TRKA): 0% | %Inh (TRKB): 0% | %Inh (TRKC): 24%

Cc1ccc(Oc2ccc(Nc3ncnc4cc[nH]c34)cc2C)cn1
%Inh (TAK1): 30% | %Inh (TAOK1): 0% | %Inh (TAOK2): 0% | %Inh (TAOK3): 0% | %Inh (TBK1): 30% | %Inh (TEC): 6% | %Inh (TESK1): 13% | %Inh (TGFBR1; [1]): 2% | %Inh (TGFBR2): 0% | %Inh (TIE1): 0% | %Inh (TIE2): 13% | %Inh (TLK1): 6% | %Inh (TLK2): 12% | %Inh (TNIK): 0% | %Inh (TNK1): 0% | %Inh (TNK2): 12% | %Inh (TNNI3K): 3% | %Inh (TRKA): 42% | %Inh (TRKB): 14% | %Inh (TRKC): 17%
